Screening data from PubChem BioAssay.
Hits are enriched below; roughly 4.7% of the tested compounds scored in any of these assays.
TIM10 inh: TIM10 yeast growth inhibition; inhibition, % at 10 µM; S. cerevisiae TIM10 strain growth, BacTiter-Glo luminescence, 24 h; 330,000 tested, 1.4% active;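 active = inhibition of 40% or more at the single tested concentration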;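 note: wild-type TIM10 isogenic control strain grown at permissive 25 °C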
EBI2 antag: EBI2 (human) antagonism; inhibition, % at 5 µM; 360,000 tested, 0.81% active; P32249; EBI2 beta-arrestin recruitment, luminescence, 7a,25-OHC stimulated; AID 651636; in the data active = inhibition above about 38%;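 note: enzyme fragment complementation signal reports receptor beta-arrestin coupling in cells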
Target sequence (P32249 whole entry, looked up, the tested form may be a part): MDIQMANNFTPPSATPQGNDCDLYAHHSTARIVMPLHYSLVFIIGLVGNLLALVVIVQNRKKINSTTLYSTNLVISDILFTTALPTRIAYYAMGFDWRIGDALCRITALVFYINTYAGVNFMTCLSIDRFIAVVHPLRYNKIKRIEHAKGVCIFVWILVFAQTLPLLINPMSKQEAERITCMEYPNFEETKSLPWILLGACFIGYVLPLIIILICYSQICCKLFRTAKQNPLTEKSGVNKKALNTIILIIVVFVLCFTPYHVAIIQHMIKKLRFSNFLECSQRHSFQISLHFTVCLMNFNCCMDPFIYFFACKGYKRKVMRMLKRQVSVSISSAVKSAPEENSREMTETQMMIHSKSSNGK
tim10-1 inh: inhibits growth of tim10-1 mutant yeast; AID 463190; inhibition, % at 20 µM; S. cerevisiae tim10-1 ts strain growth, BacTiter-Glo, 24 h; 330,000 tested, 2.2% active;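 active = inhibition of at least 40%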;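 note: mutant grown at 25 °C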
PfHsp90 yeast 2: growth inhibition of yeast expressing Plasmodium Hsp90; inhibition, % at 9.4 µM; 310,000 tested, 0.32% active; AID 504621; S. cerevisiae expressing PfHsp90, BacTiter-Glo ATP, 48 h; yeast lacking PDR1 and PDR3 efflux regulators;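 active = every replicate shows inhibition above about 80%, whatever the replicate mean, limit read from the data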
tim23-1 inh: inhibits growth of tim23-1 mutant yeast; S. cerevisiae tim23-1 growth, BacTiter-Glo luminescence, 24 h; inhibition, % at 20 µM; 330,000 tested, 1.3% active;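 active = growth inhibition of the mutant yeast at or above 50%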;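 note: temperature-sensitive mutant grown at 25 °C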
SKKanGAS inh: SKKanGAS growth inhibition. 300,000 tested, 1.3% active. AID 1662. inhibition, % at 7.5 µM. S. pyogenes SKKanGAS, kanamycin growth, BacTiter-Glo, 6 h;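 active = mean replicate score, as percent of positive control median, at least 50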;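 note: strain carries kanamycin resistance gene driven by streptokinase promoter and grows in 40 µg/ml kanamycin; loss of luminescence reflects streptokinase promoter inhibition or plain growth inhibition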
tim10-1 confirm: tim10-1 yeast growth inhibition, confirmed | shares compounds with tim10-1 inh | S. cerevisiae tim10-1 ts strain growth, BacTiter-Glo, 24 h | inhibition, % at 20 µM | 7,400 tested, 56% active;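 active = inhibition of yeast growth at or above a set limit in either of two repeat tests at 20 µM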;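 note: tim10-1 mutant grown at permissive 25 °C to find synthetic lethal compounds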
Each line names hits and unclear results; the compound was inactive in the other large screens (follow-up assays come after a bar, where shown).

O=C(CCCCCN1C(=O)[C@@H]2Cc3ccccc3CN2C1=O)Nc1cccc(F)c1	tim10-1 inh 45.2 | tim10-1 confirm inactive
C/C(CC(=O)Nc1cccc(Cl)c1Cl)=N\NC(=O)c1ccccc1N	tim10-1 inh 41 | tim10-1 confirm inactive
Cc1cc(C)nc(N2N=C(CSc3ccc(Cl)cc3)CC2=O)n1	tim10-1 inh 45 | tim10-1 confirm inactive
CC1(C(=O)NS(=O)(=O)c2cccc(OC(F)F)c2)CCN1C(=O)c1ccco1 (centres undefined)	none (no result: TIM10 inh, tim10-1 inh, PfHsp90 yeast 2, tim23-1 inh, SKKanGAS inh)
CSc1ccc(/C=N/NC(=O)CNc2ccc3ccccc3c2)cc1	tim10-1 inh 45.9 | tim10-1 confirm 43.5
CSc1ccc(/C=C/C(=O)c2c(O)cc(C)oc2=O)cc1	tim10-1 inh 46.9 | tim10-1 confirm 38.5
O=C(Nc1ccnn1C1CCN(CCCc2ccccc2)CC1)c1cccc(F)c1	none
CCCCc1ccccc1NC(=S)NC1CCCC1	tim10-1 inh 42.7 | tim10-1 confirm inactive
Cc1nn2c3ccccc3nc2c2ccccc12	tim10-1 inh 50.9 | tim10-1 confirm 42.5
CC(=O)N(c1ccccc1)C1CC(C)N(C(=O)c2ccccc2)c2ccccc21 (centres undefined)	tim10-1 inh 42.1 | tim10-1 confirm inactive
O=C(CCNS(=O)(=O)c1c(Cl)cccc1Cl)OCC(=O)c1ccccc1	none
Cc1ccc(-c2nnc(N3CCN(S(C)(=O)=O)CC3)c3ccccc23)cc1	none
CC12CCC(C(=O)OC3CCCCC3)(OC1=O)C2(C)C (centres undefined)	none
C#CCN(C)CC/C=C1\c2ccccc2CSc2ccccc21	tim10-1 inh 44.1 | tim10-1 confirm inactive
CCCCCCCC(=O)OCC(O)CO (centres undefined)	none
COc1ccc(S(=O)(=O)NCc2ccccn2)c(Cl)c1Cl	none
NC(=O)c1ccc(NC(=O)COC(=O)C2COc3ccccc3O2)cc1 (centres undefined)	none (no result: SKKanGAS inh)
CCOC(=O)CSc1cc(C)c(C#N)c2nc3ccccc3n12	tim10-1 inh 41.2 | tim10-1 confirm inactive
Cc1c2cnn(CC(=O)N3CCOCC3)c(=O)c2c(C)n1Cc1ccccc1F	none
Cc1nc(-c2ccccn2)nc(N(C)c2ccccc2)c1Cl	SKKanGAS inh 92.6
CC(C(=O)NCc1ccc(Cl)cc1)n1cccc1C(=O)c1ccccc1 (centres undefined)	tim10-1 inh 41 | tim10-1 confirm inactive
Cc1nc2ccccc2n1CCc1nc2c3ccccc3nc(=S)n2[nH]1	none (no result: PfHsp90 yeast 2)
Cc1ccccc1OCc1n[nH]c(=S)n1Cc1ccccc1	tim10-1 inh 47 | tim10-1 confirm inactive
O=C(COC(=O)c1ccc[nH]c1=O)NC1CCCc2ccccc21 (centres undefined)	none
CCOc1ccccc1-c1nn2c(Cc3ccccc3)nnc2s1	tim10-1 inh 41.0 (no result: PfHsp90 yeast 2) | tim10-1 confirm inactive
COc1cccc(C(=O)Nc2nnc(-c3ccc(Cl)cc3)o2)c1	SKKanGAS inh 88
Cc1cccc(CCNC(=O)c2cccc3c2C(=O)N(C2CCCCC2)C3)c1	tim10-1 inh 52.3 | tim10-1 confirm inactive
Cc1sc2ncn(CC(=O)NCC3COc4ccccc4O3)c(=O)c2c1S(=O)(=O)N1CCCCC1 (centres undefined)	none
CCCCNC(=O)c1nc(-c2ccccc2)oc1-c1ccc(Cl)cc1	none (no result: TIM10 inh, tim10-1 inh, PfHsp90 yeast 2, tim23-1 inh, SKKanGAS inh)
CC(C)(C)NC(=O)Nc1ccc(F)c(Cl)c1	tim10-1 inh 46 | tim10-1 confirm 44
COc1ccc(C(=O)/C=C/c2ccccc2)c(OC)c1	tim10-1 inh 40 | tim10-1 confirm inactive
O=C(CSc1ccc(F)cc1)NCCc1ccc(Cl)cc1	none
NNC(=O)C(Cc1ccccc1)NC(=O)OCc1ccccc1 (centres undefined)	none
O=C(Cc1c(F)cccc1Cl)N1CCN(S(=O)(=O)c2cccc(F)c2)CC1	none
Cc1cc(S(=O)(=O)N(Cc2cccs2)Cc2ccccc2F)ccc1-n1cnnn1	none
N#C/C(=N\Nc1cccc(Cl)c1)C(=O)c1ccccc1	tim10-1 inh 42 | tim10-1 confirm inactive
CCCNC(=O)Nc1ccc(F)c(Cl)c1	none
CCCCCCCCCCCCC/C=C/[C@@H](O)[C@@H](N)CO	tim10-1 inh 44, SKKanGAS inh 94 | tim10-1 confirm inactive
N#C/C(=C\c1ccc(O)c(Br)c1)C(=O)NCc1ccccc1	tim10-1 inh 47 | tim10-1 confirm inactive
O=C(NCC1CCCO1)c1cc(NS(=O)(=O)c2cccs2)cc(NS(=O)(=O)c2cccs2)c1 (centres undefined)	none
Cc1ccc2nc(NCCCO)nc(-c3ccccc3)c2c1	none
CCOCCCn1c(=S)[nH]c2cc(C(=O)NC3CCCC(C)C3C)ccc2c1=O (centres undefined)	none
COc1cccc(CN2CCCC(C(=O)N3CCCCC3)C2)c1 (centres undefined)	none
O=C(C1=C[C@H](c2csc3ccccc23)C[C@H](OCc2ccc(CO)cc2)O1)N1CCN(Cc2ccccc2)CC1	none
CCCCCCCNC1=CC(=O)CC(c2ccco2)C1 (centres undefined)	tim10-1 inh 49.6 | tim10-1 confirm inactive
COC(=O)c1ccc([N+](=O)[O-])cc1N1C(=O)C2C3CCC(C3)C2C1=O (centres undefined)	none
Cc1cc(C)nc(-n2nc(C)cc2NC(=O)c2cccc(S(=O)(=O)N(C)C)c2)n1	none (no result: EBI2 antag, PfHsp90 yeast 2)
CCc1ccc(OCC2NCCc3cc(OC)c(OC)cc32)cc1 (centres undefined)	none
OC(COc1ccc2ccccc2c1Br)Cn1cnc(-c2ccccc2)c1 (centres undefined)	tim10-1 inh 43.5, SKKanGAS inh 55.8 | tim10-1 confirm 44.0
COc1ccc(N(CCN2C(=O)c3ccccc3C2=O)C(=O)c2cccc([N+](=O)[O-])c2)cc1	none | tim10-1 confirm 35
CC(C)C[C@H](NC(=O)c1nc[nH]c1C(=O)NC(c1ccccc1)c1ccccc1)C(=O)OCc1ccccc1	none
O=C1/C(=C/c2ccc(F)cc2)SC(=S)N1CC(=O)N1CCCCC1c1cccnc1 (centres undefined)	none
O=C(NC1CCCN(c2ccc(C(F)(F)F)cn2)C1)c1ccncc1 (centres undefined)	none
CC(C)COc1ccc(C(=O)CCN2CCCCC2)cc1	tim10-1 inh 54.4 | tim10-1 confirm inactive
CCOc1ccc(CCN2C(=S)N([C@@H](Cc3ccc(O)cc3)CN3CCC[C@@H]3CN3C(=S)NC[C@@H]3CC(C)C)C[C@@H]2Cc2ccc(O)cc2)cc1	none (no result: TIM10 inh, tim10-1 inh, PfHsp90 yeast 2, tim23-1 inh, SKKanGAS inh)
